Test results published in paper PMC5892938, “SARNAclust: Semi-automatic detection of RNA protein binding motifs from immunoprecipitation data”.
Whole data set: some 11,000 sequences, median “log2 fold change” near 0.00022, cut for the highest 2% near 0.34. The list shows a part of the results.

target: GST-SBP-SLBP (stem-loop binding protein) (Homo sapiens, UniProt Q14493 1-270); assay: targeted RNA Bind-n-Seq; RBNS binding buffer: 25 mM Tris pH 7.5, 150 mM KCl, 3 mM MgCl2, 0.1% Tween, 0.5 mg/mL BSA, 1 mM DTT; 27 nM protein, 750 pM RNA pool; temperature not stated; high values mean tight binding; details: protein: recombinant; tags: N-terminal GST and SBP (pGEX6P1-SBP); structured_RNA
How it was run: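 The protein, carrying a GST-SBP tag, was produced in Rosetta(DE3) pLysS E. coli, purified on glutathione, and mixed at 27 nM with 750 pM of a designed RNA oligo pool made by T7 transcription in RBNS binding buffer. RNA that bound was reverse transcribed using a barcoded primer of 10 nucleotides, amplified by PCR and sequenced on a MiSeq with 200-cycle paired-end reads. FLASH joined the reads, HISAT2 aligned them, and they were collapsed by barcode before the binding signal was taken as the DEseq binary-logarithm fold change of read counts for each sequence.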

Sequence	binding signal
GGUCACGUCUCAAUCAACUCUUACGAGGGGGGGAAAACCCCUUUACCCUCUUCUUCAACAGCUCGCAGUCAAG	0.477 ± 0.42 log2 fold change
GGUCACGUCUCAAUCAACUCUUACGAGGGGGGGAAAACCCCUUUACCCUCACACUCAACAGCUCGCAGUCAAG	0.321 ± 0.386 log2 fold change
GGUCACGUCUCAAUCAACUCUCACGAGGGGGGGAAAACCCCUUUACCCUCAACUUCAACAGCUCGCAGUCAAG	0.363 ± 0.418 log2 fold change
GGUCACGUCUCAAUCAACUCAAACGAGGGGGGGAAAACCCCUUUACCCUCAUUCUCAACAGCUCGCAGUCAAG	0.326 ± 0.393 log2 fold change
GGUCACGUCUCAAUCAACUCAAACGAGGGGGGGAAAACCCCUUUACCCUCAACUUCAACAGCUCGCAGUCAAG	0.35 ± 0.421 log2 fold change
GGUCACGUCUCAAUCAACUCUCACGAGGGGGGGAAAACCCCUUUACCCUCUUACUCAACAGCUCGCAGUCAAG	0.346 ± 0.439 log2 fold change
GGUCACGUCUCAAUCAACUCUAACGAGGGGGGGAAAACCCCUUUACCCUCAACUUCAACAGCUCGCAGUCAAG	0.426 ± 0.419 log2 fold change
GGUCACGUCUCAAUCAACUCUAACGAGGGGGGGAAAACCCCUUUACCCUCUAUAUCAACAGCUCGCAGUCAAG	0.308 ± 0.434 log2 fold change
GGUCACGUCUCAAUCAACUCAACGGAGGGGGGGAAAACCCCUUUACCCUCAACAUCAACAGCUCGCAGUCAAG	0.308 ± 0.444 log2 fold change
GGUCACGUCUCAAUCAACUCCUUCGAGGGGGGGAAAACCCCUUUACCCUCUUCAUCAACAGCUCGCAGUCAAG	0.429 ± 0.434 log2 fold change
GGUCACGUCUCAAUCAACUCUUCGGAGGGGGGGAAAACCCCUUUACCCUCAAUCUCAACAGCUCGCAGUCAAG	0.453 ± 0.428 log2 fold change
GGUCACGUCUCAAUCAACUCCUUCGAGGGGGGGAAAACCCCUUUACCCUCACCUUCAACAGCUCGCAGUCAAG	0.36 ± 0.426 log2 fold change
GGUCACGUCUCAAUCAACUCCUUCGAGGGGGGGAAAACCCCUUUACCCUCUUAAUCAACAGCUCGCAGUCAAG	0.305 ± 0.422 log2 fold change
GGUCACGUCUCAAUCAACUCUUUCGAGGGGGGGAAAACCCCUUUACCCUCAUAAUCAACAGCUCGCAGUCAAG	0.336 ± 0.429 log2 fold change
GGUCACGUCUCAAUCAACUCCUUCGAGGGGGGGAAAACCCCUUUACCCUCACAAUCAACAGCUCGCAGUCAAG	0.304 ± 0.425 log2 fold change
GGUCACGUCUCAAUCAACUCUUUCGAGGGGGGGAAAACCCCUUUACCCUCAUACUCAACAGCUCGCAGUCAAG	0.524 ± 0.429 log2 fold change
GGUCACGUCUCAAUCAACUCAAUCGAGGGGGGGAAAACCCCUUUACCCUCACCUUCAACAGCUCGCAGUCAAG	0.499 ± 0.434 log2 fold change
GGUCACGUCUCAAUCAACUCAACUUCCAGGGAAAACCCUGGUAUACUCAACAGCUCGCAGUCAAG	0.373 ± 0.293 log2 fold change
GGUCACGUCUCAAUCAACUCAAUUUCCAGGGAAAGCCCUGGUAUACUCAACAGCUCGCAGUCAAG	0.343 ± 0.255 log2 fold change
GGUCACGUCUCAAUCAACUCUACUUCCAGGGAAACCCCUGGUAUACUCAACAGCUCGCAGUCAAG	0.362 ± 0.285 log2 fold change
GGUCACGUCUCAAUCAACUCAACUCCCAGGGAAAGCCCUGGUAUACUCAACAGCUCGCAGUCAAG	0.301 ± 0.289 log2 fold change
GGUCACGUCUCAAUCAACUCUCUAGAGGGGGGGAAAACCCCUUUACCCUCACUUUCAACAGCUCGCAGUCAAG	0.308 ± 0.399 log2 fold change
GGUCACGUCUCAAUCAACUCGCAAGAGGGGGGGAAAACCCCUUUACCCUCAAUUUCAACAGCUCGCAGUCAAG	0.343 ± 0.444 log2 fold change
GGUCACGUCUCAAUCAACUCGCAAGAGGGGGGGAAAACCCCUUUACCCUCAAAUUCAACAGCUCGCAGUCAAG	0.308 ± 0.444 log2 fold change
GGUCACGUCUCAAUCAACUCACUAGAGGGGGGGAAAACCCCUUUACCCUCAAUUUCAACAGCUCGCAGUCAAG	0.352 ± 0.409 log2 fold change

Sequence	binding signal
GGUCACGUCUCAAUCAACUCUCCAGAGGGGGGGAAAACCCCUUUACCCUCACAUUCAACAGCUCGCAGUCAAG	0.328 ± 0.444 log2 fold change
GGUCACGUCUCAAUCAACUCCUCGGAGGGGGGGAAAACCCCUUUACCCUCAUAUUCAACAGCUCGCAGUCAAG	0.374 ± 0.433 log2 fold change
GGUCACGUCUCAAUCAACUCCUCGGAGGGGGGGAAAACCCCUUUACCCUCACAUUCAACAGCUCGCAGUCAAG	0.424 ± 0.434 log2 fold change
GGUCACGUCUCAAUCAACUCUCCAGAGGGGGGGAAAACCCCUUUGCCCUCCACAUCAACAGCUCGCAGUCAAG	0.318 ± 0.411 log2 fold change
GGUCACGUCUCAAUCAACUCCCCAGAGGGGGGGAAAACCCCUUUGCCCUCAAUAUCAACAGCUCGCAGUCAAG	0.552 ± 0.441 log2 fold change
GGUCACGUCUCAAUCAACUCAGAAGAGGGGGGGAAAACCCCUUUGCCCUCCAUAUCAACAGCUCGCAGUCAAG	0.327 ± 0.401 log2 fold change
GGUCACGUCUCAAUCAACUCAUCAGAGGGGGGGAAAACCCCUUUGCCCUCCACAUCAACAGCUCGCAGUCAAG	0.401 ± 0.446 log2 fold change
GGUCACGUCUCAAUCAACUCCUCAGAGGGGGGGAAAACCCCUUUGCCCUCCAAAUCAACAGCUCGCAGUCAAG	0.317 ± 0.412 log2 fold change
GGUCACGUCUCAAUCAACUCCACAGAGGGGGGGAAAACCCCUUUGCCCUCCAUAUCAACAGCUCGCAGUCAAG	0.437 ± 0.447 log2 fold change
GGUCACGUCUCAAUCAACUCUAUCCCCAGGGAAACCCCUGGCUUACUCAACAGCUCGCAGUCAAG	0.376 ± 0.273 log2 fold change
GGUCACGUCUCAAUCAACUCAUUCCCCAGGGAAAGCCCUGGCUUUUUCAACAGCUCGCAGUCAAG	0.512 ± 0.316 log2 fold change
GGUCACGUCUCAAUCAACUCAUUUCCCAGGGAAAGCCCUGGUAAUCUCAACAGCUCGCAGUCAAG	0.334 ± 0.275 log2 fold change
GGUCACGUCUCAAUCAACUCAAUCCCCAGGGAAAUCCCUGGCUUACUCAACAGCUCGCAGUCAAG	0.371 ± 0.289 log2 fold change
GGUCACGUCUCAAUCAACUCAUCCCCCAGGGAAAGCCCUGGCUUACUCAACAGCUCGCAGUCAAG	0.352 ± 0.269 log2 fold change
GGUCACGUCUCAAUCAACUCUAUCCCCAGGGAAAGCCCUGGCUUACUCAACAGCUCGCAGUCAAG	0.3 ± 0.283 log2 fold change
GGUCACGUCUCAAUCAACUCUUUUUCCAGGGAAAGCCCUGGCAUGUUCAACAGCUCGCAGUCAAG	0.337 ± 0.241 log2 fold change
GGUCACGUCUCAAUCAACUCAACUCCCAGGGAAAUCCCUGGUUAUCUCAACAGCUCGCAGUCAAG	0.334 ± 0.284 log2 fold change
GGUCACGUCUCAAUCAACUCAAUCCCCAGGGAAAUCCCUGGUUUACUCAACAGCUCGCAGUCAAG	0.393 ± 0.26 log2 fold change
GGUCACGUCUCAAUCAACUCUUUUUCCAGGGAAAGCCCUGGCUAUGUCAACAGCUCGCAGUCAAG	0.31 ± 0.256 log2 fold change
GGUCACGUCUCAAUCAACUCAUCCCCCAGGGAAAUCCCUGGCUUACUCAACAGCUCGCAGUCAAG	0.468 ± 0.259 log2 fold change
GGUCACGUCUCAAUCAACUCAUCUUCCAGGGAAAGCCCUGGCUUUCUCAACAGCUCGCAGUCAAG	0.425 ± 0.292 log2 fold change
GGUCACGUCUCAAUCAACUCUUCUUCCAGGGAAAGCCCUGGCUAUUUCAACAGCUCGCAGUCAAG	0.333 ± 0.251 log2 fold change
GGUCACGUCUCAAUCAACUCAGUUCCCAGGGAAAGCCCUGGCAUUUUCAACAGCUCGCAGUCAAG	0.449 ± 0.362 log2 fold change
GGUCACGUCUCAAUCAACUCAGUCCCCAGGGAAAGCCCUGGCAUAUUCAACAGCUCGCAGUCAAG	0.34 ± 0.375 log2 fold change
GGUCACGUCUCAAUCAACUCUAUCUCCAGGGAAACCCCUGGCAAACUCAACAGCUCGCAGUCAAG	0.323 ± 0.268 log2 fold change

Sequence	binding signal
GGUCACGUCUCAAUCAACUCAUCCUCCAGGGAAACCCCUGGCUAUUUCAACAGCUCGCAGUCAAG	0.363 ± 0.269 log2 fold change
GGUCACGUCUCAAUCAACUCUAUCUCCAGGGAAAGCCCUGGUUAUCUCAACAGCUCGCAGUCAAG	0.334 ± 0.307 log2 fold change
GGUCACGUCUCAAUCAACUCUAUCUCCAGGGAAACCCCUGGCUAACUCAACAGCUCGCAGUCAAG	0.366 ± 0.263 log2 fold change
GGUCACGUCUCAAUCAACUCAAUCUCCAGGGAAAGCCCUGGCUAACUCAACAGCUCGCAGUCAAG	0.405 ± 0.277 log2 fold change
GGUCACGUCUCAAUCAACUCUAUCUCCAGGGAAAACCCUGGCUAUUUCAACAGCUCGCAGUCAAG	0.433 ± 0.244 log2 fold change
GGUCACGUCUCAAUCAACUCAUCCUCCAGGGAAACCCCUGGCUAUCUCAACAGCUCGCAGUCAAG	0.3 ± 0.279 log2 fold change
GGUCACGUCUCAAUCAACUCUAUCUCCAGGGAAAGCCCUGGCUUACUCAACAGCUCGCAGUCAAG	0.329 ± 0.278 log2 fold change
GGUCACGUCUCAAUCAACUCUAUCCCCAGGGAAAACCCUGGCUAUCUCAACAGCUCGCAGUCAAG	0.336 ± 0.26 log2 fold change
GGUCACGUCUCAAUCAACUCAUCCUCCAGGGAAAACCCUGGCAUAUUCAACAGCUCGCAGUCAAG	0.384 ± 0.243 log2 fold change
GGUCACGUCUCAAUCAACUCAUCUCCCAGGGAAAACCCUGGCUAUCUCAACAGCUCGCAGUCAAG	0.3 ± 0.284 log2 fold change
GGUCACGUCUCAAUCAACUCUAUCUCCAGGGAAAACCCUGGCUAACUCAACAGCUCGCAGUCAAG	0.369 ± 0.3 log2 fold change
GGUCACGUCUCAAUCAACUCAUUUUCCAGGGAAAUCCCUGGCAUAUUCAACAGCUCGCAGUCAAG	0.33 ± 0.202 log2 fold change
GGUCACGUCUCAAUCAACUCUUAAGAGGGGGGGAAAACCCCUUUGCCCUCACACUCAACAGCUCGCAGUCAAG	0.323 ± 0.393 log2 fold change
GGUCACGUCUCAAUCAACUCUCUAGAGGGGGGGAAAACCCCUUUGCCCUCACUAUCAACAGCUCGCAGUCAAG	0.386 ± 0.408 log2 fold change
GGUCACGUCUCAAUCAACUCUCUAGAGGGGGGGAAAACCCCUUUGCCCUCACACUCAACAGCUCGCAGUCAAG	0.353 ± 0.4 log2 fold change
GGUCACGUCUCAAUCAACUCCAAAGAGGGGGGGAAAACCCCUUUACCCUCAUCUUCAACAGCUCGCAGUCAAG	0.443 ± 0.434 log2 fold change
GGUCACGUCUCAAUCAACUCAAAAGAGGGGGGGAAAACCCCUUUACCCUCAUCUUCAACAGCUCGCAGUCAAG	0.535 ± 0.407 log2 fold change
GGUCACGUCUCAAUCAACUCAAAAGAGGGGGGGAAAACCCCUUUACCCUCAUAUUCAACAGCUCGCAGUCAAG	0.449 ± 0.451 log2 fold change
GGUCACGUCUCAAUCAACUCUAUUUCCAGGGAAAUCCCUGGCUUAUUCAACAGCUCGCAGUCAAG	0.488 ± 0.245 log2 fold change
GGUCACGUCUCAAUCAACUCAUCUCCCAGGGAAAUCCCUGGCUUAUUCAACAGCUCGCAGUCAAG	0.417 ± 0.302 log2 fold change
GGUCACGUCUCAAUCAACUCUAUUUCCAGGGAAAUCCCUGGCUAACUCAACAGCUCGCAGUCAAG	0.335 ± 0.258 log2 fold change
GGUCACGUCUCAAUCAACUCAUUCCCCAGGGAAAUCCCUGGCUUAUUCAACAGCUCGCAGUCAAG	0.349 ± 0.307 log2 fold change
GGUCACGUCUCAAUCAACUCAAUCCCCAGGGAAAUCCCUGGCAUUCUCAACAGCUCGCAGUCAAG	0.318 ± 0.264 log2 fold change
